# Laboratory results taken from PubChem BioAssay AID1490 (National Center for Advancing Translational Sciences (NCATS), 2009).
# Where “and” joins values, the source holds several entries; their conditions need not be identical. Identical values can stand only once. In all, about 310,000 compounds went through this assay and about 11,000 (3.5%) were called active. Inconclusive results (about 4%) are left out. The sample holds actives, similar compounds and a random draw of the others, so the mix is not that of the screen. Calls follow the shape of the dose curve; as a rule, active = well fitted inhibition curve with a large enough effect; inconclusive = small, poorly fitted or top-dose-only effect, or another doubt; inactive = no such curve, though single readings can be large or run the other way.
# Target: 4'-phosphopantetheinyl transferase ffp (Bacillus subtilis) (UniProt Q9F4F7)
# Test: qHTS Assay for Inhibitors of Bacillus subtilis Sfp phosphopantetheinyl transferase (PPTase);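 also: the enzyme is Sfp with the accession as filed and its product quenches rhodamine fluorescence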;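 as to largest response in the series, negative = inhibition: 0% = enzyme reaction without inhibitor and -100% = no enzyme wells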
# Settings: Biochemical Sfp PPTase activity
# Summary of the method: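 After 15 min at room temperature with compound, 15 nM Sfp received 5 uM rhodamine-CoA plus 12.5 uM BHQ-2-ybbR (50 mM Hepes pH 7.6, 10 mM MgCl2). Rate came from the fluorescence difference over 30 min, ex 525/em 598 nm.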
# Potency is read from the fitted curve at half-maximal effect.
SMILES,"largest response in the series, negative = inhibition",Potency
COc1cccc(OC)c1C(=O)Nc1ccc2c(c1)n(C)c(=O)n2C,6.56% (inactive),–
CCOc1ccc(OCC)c(-c2c(=O)n(OCc3ccc(Cl)cc3)c3ccccc3[n+]2[O-])c1,–,100 µM (active)
CCOCc1nnc(NC(=O)CCC2CCCCC2)s1,18.1% (inactive),–
CCCCNC(=O)c1ccccc1NC(=O)c1ccccc1N(C)S(C)(=O)=O,–,50.1 µM (active)
O=C(CN1CCN(c2ccc(F)cc2)CC1)Nc1ccccc1,-1.74% (inactive),–
O=C(Cn1c[n+](CC(=O)c2ccc([N+](=O)[O-])cc2)cn1)c1ccc([N+](=O)[O-])cc1,–,56.2 µM (active) and 44.7 µM (active)
Cc1ccc(C)c(OCCC(=O)OCC(=O)N2CCN(c3ccccc3)CC2)c1,-6.17% (inactive),–
CCOC(CNC(=O)C1CCN(S(=O)(=O)c2ccc3nc4c(c(C(=O)O)c3c2)CC(C)CC4)CC1)OCC (centres undefined),9.57% (inactive),–
CC(NS(=O)(=O)c1ccc(Br)cc1)C(=O)NCC1CCCO1 (centres undefined),16.5% (inactive),–
COc1cc(S(=O)(=O)N2CCN=C2c2ccccc2)ccc1Cl,14% (inactive),–
CCOC(=O)c1c(C)nn(-c2ncccc2NC(=O)CCC(=O)O)c1C,–,89.1 µM (active)
CCOC(=O)C1=NOC(Cn2cc(C(C)=O)c(=O)[nH]c2=O)C1 (centres undefined),15.9% (inactive),–
O=c1[nH]c2ccccc2n2c(-c3ccccc3)nnc12,–,1.26 µM (active)
CCOc1ccc(Cn2nnc(C(=O)NCc3ccccc3)c2N)cc1,9.87% (inactive),–
COC(=O)CCc1ccccc1S(=O)(=O)N(CCC(=O)OC)Cc1ccccc1,-14.7% (inactive),–
CCO/C=C1\C(=O)N(c2ccc(OCC)cc2)C(=O)c2ccccc21,3.31% (inactive),–
CC(C)(C)C(=O)OCc1nc(-c2ccc(O)c(O)c2)cs1,–,56.2 µM (active)
Cc1cc(NC(=O)CSc2nc3c(cc2C#N)CCCCC3)no1,15.4% (inactive),–
COC(=O)COc1ccc2c(c1C)O/C(=C\c1ccco1)C2=O,–,50.1 µM (active)
C[n+]1ccccc1C1CCCC/C1=N\Nc1ccc([N+](=O)[O-])cc1[N+](=O)[O-] (centres undefined),-1.83% (inactive),–
CCCc1nnc(NC(=O)CN2C(=O)c3ccccc3S2(=O)=O)s1,–,22.4 µM (active)
CCCc1cc(C(=O)Nc2ccc(Cl)cn2)cs1,2.86% (inactive),–
Cc1ccc(C(=O)NCC(=O)OCC(=O)NC2CCCCCCC2)cc1,15.7% (inactive),–
C=CCSc1nc2c(c(=O)[nH]c(=O)n2C)n1Cc1ccccc1,9.86% (inactive),–

SMILES,"largest response in the series, negative = inhibition",Potency
O=C(CSc1ncn[nH]1)Nc1nsc(-c2ccccc2)n1,9.26% (inactive),–
Cc1ccc(-c2nn(-c3ccccc3)cc2/C=C/C(=O)Nc2cccc(S(N)(=O)=O)c2)cc1,12.2% (inactive),–
Cc1ccc(OC(=O)c2cncc(Br)c2)c(C)c1,-4.31% (inactive),–
Cc1ccc(OCC(=O)Nc2ccccc2C(=O)NC2CC2)cc1C,-9.75% (inactive),–
C=C(C(C)=O)C(O)c1ccc([N+](=O)[O-])cc1 (centres undefined),-25.7% (inactive),–
O=C(NCC1CC1)C1(C(F)(F)F)C/C(=C\CCO)CCCO1 (centres undefined),1.74% (inactive),–
Cn1c(=O)[nH]c(=O)c2c1[nH]c(=S)n2Cc1ccccc1,–,44.7 µM (active)
Cc1ccccc1CN1C(=O)c2ccccc2Sc2ccc(C(=O)NCCCN3CCOCC3)cc21,-13.2% (inactive),–
C=CCOC(=O)C1=C(C)NC(C)=C(C(=O)OCC=C)C1c1cccs1,24.6% (inactive),–
CCOC(=O)c1c(NC(=O)C2(C)Cc3ccccc3C(=O)O2)sc2c1CCCC2 (centres undefined),–,35.5 µM (active)
COC(=O)CNC(=O)c1cc(-c2ccncc2)nc2ccccc12,8.93% (inactive),–
CN(C)C(=O)Cn1c(=O)n(S(=O)(=O)c2ccccc2)c2ccccc21,-0.847% (inactive),–
CCOC(=O)N1CCN(S(=O)(=O)c2ccc(Br)cc2)CC1,12.6% (inactive),–
COc1ccc(C2CC(c3ccc([N+](=O)[O-])cc3)=NN2C(C)=O)cc1 (centres undefined),0.697% (inactive),–
COc1cc(C(=O)N[C@@H](C)C(=O)NCc2ccco2)cc(OC)c1OC,8.28% (inactive),–
CC(=O)Nc1ccc(S(=O)(=O)N2CCC(C(=O)N[C@@H](Cc3ccccc3)C(=O)O)CC2)cc1,27.7% (inactive),–
c1ccc(COc2nsnc2N2CCOCC2)cc1,–,28.2 µM (active)
CC1=C(C(=O)OC2CCCCC2)C(c2ccccc2F)NC(=O)N1 (centres undefined),7.52% (inactive),–
COc1ccc(NC(=O)Cn2ncn3c(cc4ccccc43)c2=O)c(OC)c1OC,14.8% (inactive),–
O=C(NC1CCCC1)C(=O)c1c[nH]c2ccccc12,20.8% (inactive),–
CCN(CC(=O)Nc1ccc(Cl)c(S(=O)(=O)N(C)C)c1)Cc1nc2ccccc2c(=O)[nH]1,-31.5% (inactive),–
CC(C)(Oc1ccc(C2CC2(Cl)Cl)cc1)C(=O)O (centres undefined),18% (inactive),–
CCSc1nc2sc3c(c2c(=O)[nH]1)CC(C)(C)OC3,1.72% (inactive),–
CC/C=C\C/C=C\C/C=C\C/C=C\C/C=C\C/C=C\CCC(=O)NC(C)C(=O)O (centres undefined),-29.1% (inactive),–

SMILES,"largest response in the series, negative = inhibition",Potency
Cc1c(C(=O)N2CCCC2)c(S(=O)(=O)NCC(C)c2ccccc2)c(C)n1C (centres undefined),-2.67% (inactive),–
Cn1c(=O)c2c(SCC(=O)NCC3CCCO3)nc(CC(C)(C)C)nc2n(C)c1=O (centres undefined),-16% (inactive),–
CN(CC(=O)NCCN1CCOCC1)S(=O)(=O)c1ccc(F)cc1,16.5% (inactive),–
CSc1nccc(NC(=O)c2ccc(C(C)(C)C)cc2)n1,-8.43% (inactive),–
Cc1ccc(OCC(=O)Nc2ccc(N3CCN(C(=O)c4ccco4)CC3)cc2)c(C)c1,-9.57% (inactive),–
CCOC(=O)C1=NO[C@@]2(C=C(Br)C(=O)[C@H]3O[C@H]32)C1,–,31.6 µM (active)
Cc1cc(C)nc(N/N=C/c2ccncc2)n1,-9.4% (inactive),–
COc1ccc(CN2C3CCCC2CC(NC(=O)c2cccc(F)c2)C3)cc1 (centres undefined),9.04% (inactive),–
N#Cc1c(N2CCCCC2)nc(N)c2c(N)nc(SCC(=O)O)cc12,–,8.91 µM (active)
CCOC(=O)c1c(NC(=O)CSc2nnc(C)c(=O)[nH]2)sc2c1CCC2,12% (inactive),–
COc1ccc(CNc2ncncc2-c2ccccc2C)c(OC)c1,-23.8% (inactive),–
O=C(COC(=O)c1cccs1)Nc1ccccc1Cl,3.72% (inactive),–
CN(c1ccccc1)c1ccc(/C=c2\s/c(=C(/C#N)C(=O)C(C)(C)C)n(Cc3ccco3)c2=O)cc1,-21.7% (inactive),–
CC(C)C(=O)NCC(c1cccs1)S(=O)(=O)c1ccc(F)cc1 (centres undefined),0.881% (inactive),–
O=C(NC(Cc1ccccc1)C(=O)O)/C(=C\c1ccccc1)NC(=O)c1ccco1 (centres undefined),16.2% (inactive),–
Fc1ccc(COc2cccc(-c3n[nH]c(=S)o3)c2)cc1,–,39.8 µM (active)
O=C(O)COc1nsnc1N1CCOCC1,18.9% (inactive),–
CC1(C)SC2c3ccccc3C(=O)N2[C@@H]1C(=O)NCc1ccco1 (some centres undefined),-10.3% (inactive),–
O=C1CCC([N+](=O)[O-])C(c2ccccc2Br)N1 (centres undefined),15.7% (inactive),–
CN(CC1CCCO1)S(=O)(=O)c1ccc(C(=O)Nc2ccc([N+](=O)[O-])cc2)cc1 (centres undefined),-10.7% (inactive),–
C/C=C\C=C\C(=O)N1CC2(CC(c3cccc(NC(=O)/C(C)=C\C)c3)=NO2)C[C@H]1C(N)=O (some centres undefined),–,15.8 µM (active)
c1nc(COc2nsnc2N2CCOCC2)cs1,0.0907% (inactive),–
Cc1cc(NCc2cccnc2)no1,1.54% (inactive),–
COc1ccc(S(=O)(=O)NCCc2cc3ccc(C)c(C)c3[nH]c2=O)cc1,8.17% (inactive),–

SMILES,"largest response in the series, negative = inhibition",Potency
CC1CCCC(C)N1C(=O)CSc1nnnn1C1CCCC1 (centres undefined),18.7% (inactive),–
Cc1ccc(-c2nn(-c3cccc(F)c3)cc2CNCCc2ccncc2)o1,-5% (inactive),–
Cc1c(CC(=O)N2CCN(C(=O)C3COc4ccccc4O3)CC2)c(=O)oc2c(O)c(O)ccc12 (centres undefined),-23.7% (inactive),–
Cc1ccccc1Nc1nc(-c2cccnc2)cs1,-24.9% (inactive),–
NC(=O)C[C@@H]1NC(=O)CNC(=O)c2cc([N+](=O)[O-])cc(I)c2NCCC(C(N)=O)NC1=O (some centres undefined),-12.4% (inactive),–
CCOc1ccc(N2C(=O)CN(c3cccc4ccccc34)C2=S)cc1,11.1% (inactive),–
CCS(=O)(=O)c1cc([N+](=O)[O-])c(Sc2ccccc2N)s1,–,3.98 µM (active)
COc1cccc(NC(=O)c2nn(C34CC5CC(CC(C5)C3)C4)cc2[N+](=O)[O-])c1,11.6% (inactive),–
Cc1ccc(-c2nc(C#N)c(NCCCn3ccnc3)o2)cc1,-4.22% (inactive),–
NC(=O)c1nsc(C(=O)N(CCCN2CCOCC2)C(C(=O)NC2CCCCC2)c2ccc(Cl)cc2)c1N (centres undefined),15% (inactive),–
CC(=O)N1CCN(CC(=O)Nc2ccc(C)c(F)c2)CC1,-24.9% (inactive),–
OC(COc1ccc2ccccc2c1)CN1CCOCC1 (centres undefined),11.8% (inactive),–
CCN1CCCC1CNC(=O)c1cc2cc(OC)c(OC)cc2[nH]1 (centres undefined),18.4% (inactive),–
COc1ccccc1NC(=O)c1ccc(N2CC3CC(C2)c2cccc(=O)n2C3)c(NC(=O)c2cccnc2)c1 (centres undefined),–,31.6 µM (active)
O=[N+]([O-])c1cc([N+](=O)[O-])c2cccnc2c1O,–,39.8 µM (active)
COc1cccc(-c2noc(C3CCCN(C(=O)c4ccc(F)cc4)C3)n2)c1 (centres undefined),12.5% (inactive),–
COc1ccc(-c2oc3ncnc(NCCCO)c3c2-c2ccc(OC)cc2)cc1,-12.6% (inactive),–
Cc1ccc(NC(=S)Nc2ccc(F)cc2)cc1,5.93% (inactive),–
COc1ccc(NC(=O)CSc2ccc(-c3ccco3)nn2)c(OC)c1,-27.4% (inactive),–
Cc1ccc(/C=N/NC(=O)CSc2nc3ccccc3o2)cc1,-16.9% (inactive),–
CCCCCCn1c(SCC(=O)c2ccccc2)nc2c1c(=O)[nH]c(=O)n2C,-15.2% (inactive),–
C=CCn1cnc2scc(-c3ccccc3)c2c1=O,10.8% (inactive),–
